Measured values as given in PubChem BioAssay (Tox21).
Inconclusive results are not listed. The source made the active and inactive calls. Unless noted, calls come from the whole dose curve; as a rule, active = well fitted curve in the direction sought with a large enough effect in the repeat runs; inconclusive = weak or mixed curves; inactive = no such curve, though single readings can be large; an effect the other way counts as inactive or inconclusive.

Columns and labels:
[1] = qHTS assay to identify small molecule agonists of the peroxisome proliferator-activated receptor delta (PPARd) signaling pathway - cell viability counter screen (AID 743211); conditions: PPARd-bla HEK293H viability, CellTiter-Glo luminescence, 17 h; series mostly up to 62.6 µM; note: nearly all actives have a fitted effect of over 55% in size
Outline: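 Following 5 h plating at 37 C and 5% CO2, PPARd UAS-bla HEK293H cells took up test compounds for 17 h. Viability was quantified by luminescence 30 min after CellTiter-Glo addition at room temperature.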

[2] = target: Peroxisome proliferator-activated receptor delta (Homo sapiens) (UniProt Q03181); test: qHTS assay to identify small molecule agonists of the peroxisome proliferator-activated receptor delta (PPARd) signaling pathway (AID 743212; calls by dose curve); conditions: HEK293H PPARd-UAS-bla, beta-lactamase FRET ratio, 17 h; series mostly up to 62.6 µM
Outline: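 HEK293H UAS-bla reporter cells, human PPARd system; compounds delivered in DMSO after 5 h plating, then at 37 C. Beta-lactamase FRET read, 2 h RT substrate step.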

[3] = qHTS assay to identify small molecule antagonists of the peroxisome proliferator-activated receptor delta (PPARd) signaling pathway - cell viability counter screen (AID 743213); conditions: PPARd-bla HEK293H viability, CellTiter-Glo luminescence, 17 h; series mostly up to 62 µM; note: nearly all actives have a fitted effect of over 50% in size
Outline: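 Cytotoxicity counter screen: CellTiter-Glo luminescence read 30 min after addition, in the same wells as the reporter assay. There, PPARd UAS-bla HEK293H cells (3000/well) were treated 17 h at 37 C with compound and 300 nM L165041.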

[4] = qHTS assay to identify small molecule antagonists of the farnesoid-X-receptor (FXR) signaling pathway - cell viability counter screen (AID 743221; active = well fitted cell-killing curve with a large enough effect in the repeat runs, not every such curve was filed as active; note: nearly all actives have a fitted effect of over 50% in size); conditions: FXR-bla HEK293T viability, CellTiter-Glo luminescence, 16 h; series mostly up to 62.6 µM
Outline: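 Compound effects on cell number were measured as CellTiter-Glo luminescence in HEK 293T cells expressing FXR-UAS-bla, after 16 h at 37 C with 50 uM CDCA (final).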

[5] = target: Vitamin D3 receptor (Homo sapiens) (UniProt P11473); test: qHTS assay to identify small molecule agonists of the vitamin D receptor (VDR) signaling pathway (AID 743222; calls by dose curve); conditions: HEK293T VDR-UAS-bla, beta-lactamase FRET ratio, 16 h; series mostly up to 63.5 µM
Outline: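 Quantitative HTS agonist-mode screen: compounds in DMSO were pin-transferred onto VDR-bla cells and incubated 16 h at 37C, 5% CO2. Reporter activity was detected with LiveBLAzer B/G FRET substrate after 2 h at room temperature.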

[6] = target: Vitamin D3 receptor (Homo sapiens) (UniProt P11473); test: qHTS assay to identify small molecule antagonists of the vitamin D receptor (VDR) signaling pathway (AID 743223; active = well fitted inhibition curve with a large enough effect in the signal ratio in the repeat runs, not every such curve was filed as active; the % refers to the signal ratio); conditions: VDR-UAS-bla HEK293T, beta-lactamase FRET ratio, 16 h; series mostly up to 61 µM
Outline: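 Beta-lactamase activity in VDR-bla cells is measured by FRET substrate fluorescence (2 h, room temperature) after cells spend 16 h at 37C with test compound and 3 nM final 1alpha,25-dihydroxyvitamin D3.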

[7] = target: Peroxisome proliferator-activated receptor delta (Homo sapiens) (UniProt Q03181); test: qHTS assay to identify small molecule antagonists of the peroxisome proliferator-activated receptor delta (PPARd) signaling pathway (AID 743215; active = well fitted inhibition curve with a large enough effect in the signal ratio in the repeat runs, not every such curve was filed as active; the % refers to the signal ratio;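 note: cells stimulated with agonist L165041 at 300 nM final during compound exposure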); conditions: HEK293H PPARd-UAS-bla, beta-lactamase FRET ratio, antagonist, 17 h; series mostly up to 62 µM
Outline: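 Inhibition of L165041-driven (300 nM final) PPARd signaling is scored in HEK293H UAS-bla cells. Exposure lasts 17 h at 37 C; beta-lactamase activity is then read by FRET substrate fluorescence after 2 h at room temperature.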

[8] = qHTS assay to identify small molecule agonists of the farnesoid-X-receptor (FXR) signaling pathway - cell viability counter screen (AID 743218); conditions: FXR-bla HEK293T viability, CellTiter-Glo luminescence, 16 h; series mostly up to 62.6 µM; note: nearly all actives have a fitted effect of over 45% in size
Outline: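 Cytotoxicity counter-screen run in parallel, same wells: FXR-UAS-bla HEK 293T cells dosed 16 h at 37 C, viability read by CellTiter-Glo luminescence after 30 min at room temperature.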

[9] = target: Bile acid receptor (Homo sapiens) (UniProt Q96RI1); test: qHTS assay to identify small molecule antagonists of the farnesoid-X-receptor (FXR) signaling pathway (AID 743217; active = well fitted inhibition curve with a large enough effect in the signal ratio in the repeat runs, not every such curve was filed as active; the % refers to the signal ratio); conditions: HEK293T FXR-UAS-bla, beta-lactamase ratio, CDCA-stimulated, 16 h; series mostly up to 62.6 µM
Outline: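 Antagonist mode against 50 uM (final) chenodeoxycholic acid stimulation in FXR-bla HEK 293T cells, 16 h at 37 °C. Inhibition detected as reduced beta-lactamase activity via LiveBLAzer B/G FRET fluorescence after 2 h at room temperature.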

[10] = target: Bile acid receptor (Homo sapiens) (UniProt Q96RI1); test: qHTS assay to identify small molecule agonists of the farnesoid-X-receptor (FXR) signaling pathway (AID 743220; active = well fitted activation curve with a large enough effect in the signal ratio in the repeat runs, not every such curve was filed as active; the % refers to the signal ratio); conditions: HEK293T FXR-UAS-bla, beta-lactamase FRET ratio, 16 h; series mostly up to 62.6 µM
Outline: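 Beta-lactamase reporter under UAS control in GeneBLAzer FXR HEK 293T cells (5000/well) measured with LiveBLAzer FRET substrate after 2 h at room temperature. Compound exposure lasted 16 h at 37C.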

Measured: Potency

Chain of Vitamin D3 receptor (Homo sapiens) (P11473 whole entry, looked up): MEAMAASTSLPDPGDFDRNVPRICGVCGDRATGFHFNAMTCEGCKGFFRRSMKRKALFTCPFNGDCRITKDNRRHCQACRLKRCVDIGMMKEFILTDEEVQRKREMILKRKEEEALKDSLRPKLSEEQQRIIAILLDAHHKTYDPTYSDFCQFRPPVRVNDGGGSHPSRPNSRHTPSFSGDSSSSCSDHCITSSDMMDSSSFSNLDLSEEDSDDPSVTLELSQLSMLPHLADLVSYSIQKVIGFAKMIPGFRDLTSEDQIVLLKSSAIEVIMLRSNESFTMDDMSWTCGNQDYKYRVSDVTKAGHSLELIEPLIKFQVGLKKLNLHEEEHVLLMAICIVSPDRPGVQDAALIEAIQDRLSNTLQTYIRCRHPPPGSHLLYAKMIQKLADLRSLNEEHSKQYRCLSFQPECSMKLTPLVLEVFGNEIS
Chain of Peroxisome proliferator-activated receptor delta (Homo sapiens) (Q03181 whole entry, looked up): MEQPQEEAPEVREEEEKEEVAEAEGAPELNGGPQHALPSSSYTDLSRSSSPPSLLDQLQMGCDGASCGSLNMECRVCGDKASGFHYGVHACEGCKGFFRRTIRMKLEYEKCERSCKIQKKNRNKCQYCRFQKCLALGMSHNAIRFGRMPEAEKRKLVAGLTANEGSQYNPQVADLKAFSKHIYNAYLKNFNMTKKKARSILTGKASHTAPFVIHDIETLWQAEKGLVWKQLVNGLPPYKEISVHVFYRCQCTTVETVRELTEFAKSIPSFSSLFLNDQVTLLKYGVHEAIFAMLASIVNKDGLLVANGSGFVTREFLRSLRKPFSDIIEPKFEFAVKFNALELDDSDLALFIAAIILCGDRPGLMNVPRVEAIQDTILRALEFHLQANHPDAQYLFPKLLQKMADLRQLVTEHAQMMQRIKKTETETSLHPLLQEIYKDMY
Chain of Bile acid receptor (Homo sapiens) (Q96RI1 whole entry, looked up): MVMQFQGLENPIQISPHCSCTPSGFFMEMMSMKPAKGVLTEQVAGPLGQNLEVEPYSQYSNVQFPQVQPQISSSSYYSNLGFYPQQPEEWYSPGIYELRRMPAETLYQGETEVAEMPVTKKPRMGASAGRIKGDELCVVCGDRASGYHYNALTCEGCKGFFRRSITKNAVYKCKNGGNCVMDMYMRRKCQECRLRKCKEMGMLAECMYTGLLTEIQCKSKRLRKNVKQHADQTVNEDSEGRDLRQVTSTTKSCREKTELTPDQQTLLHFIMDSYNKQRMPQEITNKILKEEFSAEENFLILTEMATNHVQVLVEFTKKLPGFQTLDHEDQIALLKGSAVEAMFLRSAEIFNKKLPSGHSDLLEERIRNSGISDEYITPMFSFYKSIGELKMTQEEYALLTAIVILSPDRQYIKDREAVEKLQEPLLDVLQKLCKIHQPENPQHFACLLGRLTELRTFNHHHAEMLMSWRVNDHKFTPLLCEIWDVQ

CC(C)(C)c1cc(CCC(=O)NN)cc(C(C)(C)C)c1O
inactive: [1] | [2] | [3] | [4] | [5] | [6]

C=C(C)C(=O)OCCN(CC)CC
inactive: [1] | [2] | [7] | [8] | [4] | [5]

COc1ccc2c(c1OC)C(=O)O[C@@H]2[C@H]1c2c(cc3c(c2OC)OCO3)CCN1C
inactive: [1] | [2] | [8] | [4] | [5]

O=C1CC(c2ccc(Cl)cc2)CC(=O)N1
inactive: [1] | [2] | [7] | [9] | [8] | [10] | [4] | [5] | [6]

CCCCNc1ccc(C(=O)OCCN(C)C)cc1
inactive: [1] | [2] | [3] | [4] | [6]

CCCCCCOc1ccccc1C(N)=O
inactive: [1] | [2] | [7] | [8] | [4] | [5] | [6]

O=S(=O)(O)CCN1CCN(CCO)CC1
inactive: [1] | [3] | [9] | [8] | [10] | [5]

CC(C(=O)O)c1ccc2c(c1)CC(=O)c1ccccc1S2 (centres undefined)
inactive: [1] | [3] | [7] | [8] | [4]

CC(=O)Nc1cccc(C)c1
inactive: [1] | [2] | [3] | [4] | [6]

CCCCCCCCCCl
inactive: [1] | [3] | [9] | [8] | [10] | [4] | [6]

COCCOC(=O)C1=C(C)NC(C)=C(C(=O)OC(C)C)C1c1cccc([N+](=O)[O-])c1 (centres undefined)
inactive: [1] | [2] | [7] | [8] | [4] | [6]

C=C(C)C1CCC(C)(O)CC1 (centres undefined)
inactive: [1] | [3] | [7] | [8] | [4] | [5] | [6]

CC1(CO)CN(c2ccccc2)NC1=O (centres undefined)
inactive: [1] | [3] | [7] | [5] | [6]

C=C1CC/C=C(\C)CC[C@@H]2[C@@H]1CC2(C)C
inactive: [1] | [3] | [9] | [8] | [10] | [4]

CC(=O)Nc1ccc(S(=O)(=O)Cl)cc1
inactive: [1] | [2] | [3] | [4] | [5] | [6]

CCCOC(OCCC)OCCC
inactive: [1] | [2] | [9] | [8] | [10] | [4] | [5] | [6]

C=C(C)C(=O)OCCOP(=O)(O)OCCOC(=O)C(=C)C
inactive: [1] | [2] | [7] | [9] | [8] | [10] | [4]

CC(C)c1ccc2cc(C(C)C)ccc2c1
inactive: [1] | [3] | [4] | [5] | [6]

N#Cc1ccc(C(=O)O)cc1
inactive: [1] | [3] | [8] | [10] | [4] | [5]

CCCCCCCCCCCCCC
inactive: [1] | [3] | [8] | [4] | [5] | [6]

CC(COC(C)(C)C)OCCCO (centres undefined)
inactive: [1] | [3] | [9] | [10] | [4] | [5] | [6]

N[C@@H](CCC(=O)N[C@@H](CS)C(=O)NCC(=O)O)C(=O)O
inactive: [1] | [3] | [8] | [4] | [5]

CCCOC(=O)C(C)O (centres undefined)
inactive: [2] | [9] | [8] | [10] | [4]

CC(=O)N[C@@H](CCC(=O)O)C(=O)O
inactive: [1] | [3] | [8] | [4]

CCOC(=O)c1ncn2c1CN(C)C(=O)c1cc(F)ccc1-2
inactive: [1] | [3] | [8] | [4]

NCCN1CCOCC1
inactive: [1] | [3] | [4] | [5]

O=S(=O)(O)c1cc(O)c2ccc(Nc3ccccc3)cc2c1
inactive: [1] | [3] | [8] | [4] | [5] | [6]

CC(C)(C)c1n[nH]c(=S)n(N)c1=O
inactive: [1] | [3] | [4]

Brc1ccc(-c2ccccc2)cc1
inactive: [1] | [3] | [8] | [4] | [6]

c1ccc2nccnc2c1
inactive: [1] | [3] | [9] | [10] | [4] | [5]

CC/C=C\CC1=C(C)CCC1=O
inactive: [1] | [3] | [8] | [4]

CC(=O)NCc1c(I)c(NC(C)=O)c(I)c(C(=O)O)c1I
inactive: [1] | [8] | [4] | [5]

COC(=O)CCCCCCCC(=O)OC
inactive: [3] | [4] | [5] | [6]

NS(=O)(=O)c1cc2c(cc1Cl)CN(C1CCCCC1)C2=O
inactive: [1] | [3] | [9] | [10] | [4] | [6]

CC(CO)c1ccccc1 (centres undefined)
inactive: [1] | [3] | [8] | [4]

CCCN1C[C@H](CSC)C[C@@H]2c3cccc4[nH]cc(c34)C[C@H]21
inactive: [2] | [7] | [4] | [5] | [6]

Cc1cc(C(C)(C)C)c(O)c(C)c1CC1=NCCN1
inactive: [2] | [3] | [8] | [4]

CC1=CCC(C(C)C)=CC1
inactive: [1] | [3] | [8] | [4]

O=C(OCC(O)CO)c1ccccc1Nc1ccnc2c(C(F)(F)F)cccc12 (centres undefined)
inactive: [1] | [3] | [8] | [10] | [4] | [6]

CCOc1cc([N+](=O)[O-])c(OCC)cc1N1CCOCC1
inactive: [1] | [3] | [8] | [4] | [5] | [6]

O=C(OCc1ccccc1)C(=O)OCc1ccccc1
inactive: [2] | [3] | [8] | [4] | [5]

C=C(C)C(=O)OCCNC(C)(C)C
inactive: [1] | [3] | [8] | [4] | [5] | [6]

CN(C)C(=O)CNC(=O)Cc1ccccc1
inactive: [1] | [4]

Cc1cccc(C)c1OCC(C)N (centres undefined)
inactive: [1] | [3] | [9] | [4]

On1nnc2ccccc21
inactive: [1] | [5] | [6]

CC(S)C(=O)NCC(=O)O (centres undefined)
inactive: [1] | [3] | [8] | [4] | [5] | [6]

Cc1ccccc1C(=O)Nc1ccc(C(=O)N2CCCC(N(C)C)c3ccccc32)cc1 (centres undefined)
inactive: [1] | [3] | [8] | [10] | [4] | [5]

CCOCCOC(=O)/C=C/c1ccc(OC)cc1
inactive: [1] | [3] | [9] | [10] | [4] | [6]

COC(=O)CCc1ccc(OCC(O)CNC(C)C)cc1 (centres undefined)
inactive: [1] | [3] | [4] | [5] | [6]

Cc1cccc(C)c1NC(=O)c1ccccc1C(=O)O
inactive: [1] | [3] | [8] | [4] | [5]

O=C(O)c1cc(Cl)cc([N+](=O)[O-])c1Cl
inactive: [1] | [3] | [9] | [10] | [4] | [5] | [6]

Cc1cccc(OCC(O)CNC(C)(C)C)c1C (centres undefined)
inactive: [1] | [3] | [8] | [4] | [5] | [6]

Cc1cc(Cl)c(C)cc1Cl
inactive: [1] | [3] | [8] | [4] | [5]

O=P(O)(O)OP(=O)(O)O
inactive: [1] | [3] | [8] | [4] | [5]

Nc1ccc(S(=O)(=O)Nc2ccc(Cl)nn2)cc1
inactive: [2] | [3] | [7] | [9] | [8] | [10] | [4] | [5] | [6]
